Here are results for 5 molecules from PubChem BioAssay.

The structures appear in SMILES notation. Active and inactive are the calls of the source.

One experiment has as its target Albumin (Bos taurus) (UniProt P02769). The experiment can be described thus: compounds binding labelled BSA control protein – biochemical, small-molecule microarray, Alexa647 label, 635/667 nm fluorescence, artefact control for SMM control protein annotation, profiling panel (AID 1118).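 Also: score merges 667 nm emission intensity and signal-to-noise per printed compound spot.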 The conditions noted are these: BSA-A647 binding, fluorescence 635 nm, higher = more signal.

A short description of experiment [1]: probe aXIP binding to arrayed compounds – biochemical, NeuroSMM set, 635/667 nm fluorescence, primary screen (AID 1119).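 Also: probe is the protein aXip251-270 applied at 1 µg/mL to compound-printed slides; binding of probe to printed compounds measured as 667 nm fluorescence plus signal to noise.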 The conditions noted are these: small-molecule microarray, higher = more signal, called active from +8 up or from −8 down.
The nature of experiment [2]: probe aNOTCH3 binding on compound microarray – biochemical, small-molecule microarray, 635/667 nm fluorescence, primary screen (AID 1120).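 Also: probe is a biotin-tagged antibody raised against NOTCH3 rather than NOTCH3 protein; score merges spot fluorescence near 667 nm with spot signal to noise.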 As to conditions: higher = more signal.
Experiment [3] in a line: probe aNOTCH2 binding on compound microarray – biochemical, small-molecule microarray, 635/667 nm fluorescence, primary screen (AID 1121).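 Also: score merges feature fluorescence read at 667 nm with its signal to noise.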 As to conditions: higher = more signal.
Experiment [4] concerns the target Carbonic anhydrase 2 (Homo sapiens) (UniProt P00918). The experiment can be described thus: compounds binding carbonic anhydrase 2 – biochemical, small-molecule microarray, Alexa647-labelled CAII, profiling panel (AID 1122). The conditions noted are these: CAII-A647 binding fluorescence, higher = more signal.
A short description of experiment [5]: COS7 lysate on small-molecule microarray, probe aHis, 635 nm (AID 1123).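 Also: z-score combines 667nm fluorescence intensity with signal-to-noise per printed compound spot.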 As to conditions: COS7 cell lysate, fluorescence, higher = more signal.
Experiment [6] can be described thus: probe aLAP1 signal on lysate-treated microarray – cell lysate, small-molecule microarray, COS7 lysate, primary screen (AID 1124).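 Also: lysate comes from COS7 cells expressing LAP1 and is applied at 0.3 µg/mL; score merges spot fluorescence near 667 nm with signal-to-noise over triplicate slides.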 As to conditions: probe aLAP1, fluorescence, higher = more signal.
The test system of a further experiment is Sam68 (KHDRBS1). Description: compounds binding KHDRBS1 protein – biochemical, small-molecule microarray, 635 nm fluorescence, primary screen (AID 1125).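 Also: score merges 667 nm channel intensity with signal to noise over triplicate slides.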 The conditions noted are these: higher = more signal.
In experiment [7] the test system is Chordin-like protein 2 (CHRDL2). Description: compounds binding chordin-like 2 – biochemical, small-molecule microarray, 635 nm fluorescence, primary screen (AID 1126).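 Also: printed compound slides probed with Chrdl2 protein at 4 µg/mL for 1 h at 4 C; score merges 667 nm emission intensity with signal to noise over three replicate slides.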 The conditions noted are these: fluorescence 635 nm, higher = more signal.
For experiment [8], the target named is Concanavalin-A (Canavalia ensiformis) (UniProt P02866). The experiment can be described thus: compounds binding concanavalin A lectin – biochemical, small-molecule microarray, Alexa647 label, 635 nm, artefact control for SMM control protein annotation, primary screen (AID 1127).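 Also: z combines 667 nm emission intensity with signal-to-noise across three replicate slides.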 As to conditions: ConA-A647 binding fluorescence, higher = more signal.
Experiment [9] is described as follows: compounds binding Alexa647 anti-His antibody – biochemical, small-molecule microarray, 635 nm fluorescence, artefact control for SMM control protein annotation, primary screen (AID 1128).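 Also: score merges feature fluorescence with signal-to-noise for each printed compound spot.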 The conditions noted are these: higher = more signal.
Experiment [10] has as its system Human papillomavirus type 1a E7 protein (residues 1-88). Description: HPV1a E7 small-molecule binders, primary screen, biochemical, small-molecule microarray, residues 1-88, 635 nm (AID 1129). As to conditions: small-molecule microarray binding, fluorescence 635 nm; higher = more signal.
For experiment [11], the target named is Focal adhesion kinase 1 (Homo sapiens) (UniProt Q05397). The experiment can be described thus: PTK2 protein binding on printed compound slides – biochemical, small-molecule microarray, 635/667 nm fluorescence, BSA, DTT, primary screen (AID 1130).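 Also: composite of spot emission at 667 nm and signal to noise over triplicate slides.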 As to conditions: 635 nm fluorescence, higher = more signal.
The subject of experiment [12] is Fibrinogen (Alexa647-labelled). The experiment can be described thus: Alexa647-fibrinogen binding to printed small molecules – biochemical, small-molecule microarray, 635/667 nm fluorescence, artefact control for SMM control-protein annotation, profiling panel (AID 1131).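 Also: z-score merges 667 nm fluorescence with per-spot signal-to-noise over triplicate slides.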 The conditions noted are these: fibrinogen-A647 binding fluorescence, higher = more signal.
The target of experiment [13] is Follistatin (Homo sapiens) (UniProt P19883). Description: FST protein binding to printed compounds – biochemical, small-molecule microarray, 635/667 nm fluorescence, primary screen (AID 1132). The conditions noted are these: 635 nm fluorescence, higher = more signal.
Experiment [14] concerns the target Fibroblast growth factor 2 (Homo sapiens) (UniProt P09038). Description: basic fibroblast growth factor binding to printed compounds – biochemical, small-molecule microarray, 635/667 nm fluorescence, primary screen (AID 1133). As to conditions: FGF2, fluorescence 635/667, higher = more signal.
Experiment [15] is described as follows: JC-1 mitochondrial potential readout, lung cancer cells – cell-based, A549, JC-1 fluorescence, basal, 24 h, 100 nL, profiling panel (AID 1138).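 Also: A549 lung adenocarcinoma cells under basal conditions with no added stimulus; test concentration not given here.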 As to conditions: higher = more signal.
The test system of the next experiment is Lefty1. The experiment can be described thus: Lefty1 protein binding to printed compounds – biochemical, small-molecule microarray, 635/667 nm fluorescence, primary screen (AID 1139). The conditions noted are these: fluorescence 635/667, higher = more signal.
For experiment [16], the system named is wheat germ agglutinin (Triticum aestivum), Alexa647-labelled. The experiment can be described thus: Alexa647-WGA lectin binding to printed small molecules – biochemical, small-molecule microarray, 635/667 nm fluorescence, artefact control for SMM control-protein annotation, profiling panel (AID 1140).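 Also: score merges 667 nm feature emission with signal to noise over triplicate slides.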 As to conditions: WGA-A647 binding, 635 nm fluorescence, higher = more signal.

Experiment [17] has as its target Luciferin 4-monooxygenase (Photinus pyralis) (UniProt P08659). Description: inhibition of purified Photinus pyralis luciferase – biochemical, luminescence, purified enzyme, 2006 set, primary screen (AID 1141).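 Also: cell-free assay with purified firefly luciferase at 100 ng per well in PBS; test concentration not given here.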 As to conditions: purified firefly luciferase, SteadyGlo luminescence, 30 min; higher = more signal, called active from +8 up or from −8 down.

Chain of Albumin (Bos taurus) (P02769 whole entry, looked up): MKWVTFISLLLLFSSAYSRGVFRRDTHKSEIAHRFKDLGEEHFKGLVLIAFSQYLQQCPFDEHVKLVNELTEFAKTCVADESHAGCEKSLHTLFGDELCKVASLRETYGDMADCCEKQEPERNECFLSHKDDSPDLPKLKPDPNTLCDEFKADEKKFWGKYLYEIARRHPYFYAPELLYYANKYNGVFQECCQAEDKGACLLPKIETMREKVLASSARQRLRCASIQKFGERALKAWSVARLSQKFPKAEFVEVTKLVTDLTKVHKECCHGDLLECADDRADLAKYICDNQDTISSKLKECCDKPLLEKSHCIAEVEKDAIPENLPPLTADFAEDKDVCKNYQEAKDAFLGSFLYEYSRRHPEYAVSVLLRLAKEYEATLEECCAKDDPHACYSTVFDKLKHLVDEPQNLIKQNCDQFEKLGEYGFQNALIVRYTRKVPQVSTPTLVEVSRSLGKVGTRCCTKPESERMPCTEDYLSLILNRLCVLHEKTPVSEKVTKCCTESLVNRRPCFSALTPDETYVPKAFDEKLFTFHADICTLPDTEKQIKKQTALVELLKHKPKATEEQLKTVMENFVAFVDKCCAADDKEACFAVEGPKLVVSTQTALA
Chain of Luciferin 4-monooxygenase (Photinus pyralis) (P08659 whole entry, looked up): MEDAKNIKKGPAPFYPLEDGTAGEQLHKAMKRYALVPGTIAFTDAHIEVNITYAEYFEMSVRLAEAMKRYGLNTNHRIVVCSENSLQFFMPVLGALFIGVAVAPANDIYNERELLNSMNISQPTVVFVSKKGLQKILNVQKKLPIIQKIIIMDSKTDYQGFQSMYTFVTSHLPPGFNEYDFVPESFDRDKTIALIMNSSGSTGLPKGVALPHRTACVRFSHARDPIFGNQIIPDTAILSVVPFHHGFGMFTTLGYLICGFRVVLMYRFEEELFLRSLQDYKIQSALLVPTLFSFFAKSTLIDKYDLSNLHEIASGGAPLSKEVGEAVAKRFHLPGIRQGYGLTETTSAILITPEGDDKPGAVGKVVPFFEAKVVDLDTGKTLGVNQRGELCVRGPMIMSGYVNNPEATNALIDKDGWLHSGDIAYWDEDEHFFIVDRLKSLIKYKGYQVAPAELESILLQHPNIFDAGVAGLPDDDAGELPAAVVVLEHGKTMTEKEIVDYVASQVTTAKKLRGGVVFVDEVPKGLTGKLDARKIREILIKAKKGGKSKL
Chain of Fibroblast growth factor 2 (Homo sapiens) (P09038 whole entry, looked up): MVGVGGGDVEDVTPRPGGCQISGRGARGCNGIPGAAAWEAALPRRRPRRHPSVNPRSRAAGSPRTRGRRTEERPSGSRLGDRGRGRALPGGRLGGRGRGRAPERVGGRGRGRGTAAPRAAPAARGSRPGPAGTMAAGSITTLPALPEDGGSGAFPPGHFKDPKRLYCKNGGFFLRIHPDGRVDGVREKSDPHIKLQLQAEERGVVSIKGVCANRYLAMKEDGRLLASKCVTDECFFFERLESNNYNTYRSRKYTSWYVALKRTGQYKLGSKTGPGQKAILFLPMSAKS
Chain of Concanavalin-A (Canavalia ensiformis) (P02866 whole entry, looked up): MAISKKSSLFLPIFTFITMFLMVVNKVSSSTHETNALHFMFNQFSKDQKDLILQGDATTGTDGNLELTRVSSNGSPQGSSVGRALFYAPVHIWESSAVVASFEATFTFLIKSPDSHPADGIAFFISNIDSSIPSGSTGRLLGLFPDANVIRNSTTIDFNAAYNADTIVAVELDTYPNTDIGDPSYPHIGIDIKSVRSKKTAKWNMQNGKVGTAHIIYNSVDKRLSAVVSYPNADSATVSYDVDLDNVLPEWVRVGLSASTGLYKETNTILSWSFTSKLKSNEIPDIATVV
Chain of Focal adhesion kinase 1 (Homo sapiens) (Q05397 whole entry, looked up): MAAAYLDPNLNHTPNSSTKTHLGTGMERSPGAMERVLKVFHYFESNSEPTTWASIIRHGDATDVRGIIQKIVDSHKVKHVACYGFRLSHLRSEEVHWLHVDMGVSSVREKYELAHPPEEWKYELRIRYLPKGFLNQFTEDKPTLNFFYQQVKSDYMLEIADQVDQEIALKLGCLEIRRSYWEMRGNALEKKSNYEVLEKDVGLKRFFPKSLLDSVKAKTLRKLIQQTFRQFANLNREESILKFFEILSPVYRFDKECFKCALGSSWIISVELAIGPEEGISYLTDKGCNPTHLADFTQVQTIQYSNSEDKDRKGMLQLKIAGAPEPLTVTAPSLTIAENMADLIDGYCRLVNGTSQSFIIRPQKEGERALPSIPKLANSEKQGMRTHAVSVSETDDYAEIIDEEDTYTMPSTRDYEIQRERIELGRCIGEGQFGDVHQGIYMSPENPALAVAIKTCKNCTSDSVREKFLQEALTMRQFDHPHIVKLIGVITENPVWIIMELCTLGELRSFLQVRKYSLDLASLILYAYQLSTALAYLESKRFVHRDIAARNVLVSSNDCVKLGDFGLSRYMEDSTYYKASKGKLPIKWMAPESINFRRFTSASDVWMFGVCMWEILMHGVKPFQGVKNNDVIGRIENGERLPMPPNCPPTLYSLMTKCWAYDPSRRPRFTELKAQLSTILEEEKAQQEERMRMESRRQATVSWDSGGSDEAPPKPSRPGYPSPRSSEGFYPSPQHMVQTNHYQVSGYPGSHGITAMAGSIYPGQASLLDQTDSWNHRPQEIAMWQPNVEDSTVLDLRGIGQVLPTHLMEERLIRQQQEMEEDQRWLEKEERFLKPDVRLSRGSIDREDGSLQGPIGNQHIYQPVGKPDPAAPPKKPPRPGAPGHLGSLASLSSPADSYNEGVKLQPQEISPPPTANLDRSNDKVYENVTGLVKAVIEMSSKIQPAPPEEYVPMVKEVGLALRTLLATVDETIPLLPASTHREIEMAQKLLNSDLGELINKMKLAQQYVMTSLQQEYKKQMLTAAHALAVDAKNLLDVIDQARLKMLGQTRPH
Chain of Follistatin (Homo sapiens) (P19883 whole entry, looked up): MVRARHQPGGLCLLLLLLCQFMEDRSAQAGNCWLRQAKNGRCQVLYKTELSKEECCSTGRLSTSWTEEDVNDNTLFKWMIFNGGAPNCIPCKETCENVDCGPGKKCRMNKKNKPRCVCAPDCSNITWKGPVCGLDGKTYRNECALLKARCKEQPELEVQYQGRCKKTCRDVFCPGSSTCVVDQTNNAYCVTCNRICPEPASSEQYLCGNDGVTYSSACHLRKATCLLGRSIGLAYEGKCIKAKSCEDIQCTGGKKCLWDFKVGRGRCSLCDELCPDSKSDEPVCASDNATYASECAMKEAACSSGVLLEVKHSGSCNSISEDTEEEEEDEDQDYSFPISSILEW

For `CO[C@H]1O[C@H](CO)[C@@H](OC(=O)Nc2cccc(F)c2)[C@H](OC(=O)Nc2ccccc2-c2ccccc2)[C@H]1OC(=O)Nc1ccccc1-c1ccccc1`, the composite z-score is -0.8 in the experiment with Albumin (Bos taurus); 0.206 in experiment [2]; -0.0226 in experiment [3]; 0.577 in experiment [4]; 2.33 in experiment [5]; 0.57 in experiment [6]. Further, the composite z-score is 1.3 in the experiment on Sam68 (KHDRBS1); 0.484 in experiment [7]; 0.924 in experiment [8]; 2.69 in experiment [9]; 1.28 in experiment [10]; 0.55 in [11]. The composite z-score in experiment [12] amounted to 0.986; in experiment [13], 1.32; in [14], 1.5; in the experiment on Lefty1, 1.14; in experiment [16], 0.474. In addition, in experiment [1], the composite Z-score is 0.55 (inactive). The z-score in experiment [15] is -0.498; in experiment [17], 0.372 (inactive).
As for `C=CCOC(=O)[C@H]1[C@@H]2C(=O)O[C@@H](c3ccccc3)[C@@H](c3ccccc3)N2[C@@H](c2ccc(OCCOC(=O)[C@H]3C[C@H]4C(=O)N[C@@H](CCCCNC(C)=O)C(=O)N4[C@H]3c3cccc(OCCO)c3)cc2)[C@]12C(=O)Nc1ccc(I)cc12`, the composite z-score is -0.371 in the experiment with Albumin (Bos taurus); -0.366 in experiment [2]; -0.354 in [3]; 0.605 in experiment [4]; 1.47 in experiment [5]; 0.353 in [6]. Moreover, the composite z-score with Sam68 (KHDRBS1) was determined as 1.25; in experiment [7], 0.736; in experiment [8] it was 1.12; in [9], 1.3; in experiment [10], 1.15; in experiment [11] it was 0.439. Further, the composite z-score is 0.808 in experiment [12]; 1.3 in [13]; 1.68 in [14]; 1.55 with Lefty1; 0.0811 in experiment [16]. Besides, in experiment [1], the composite Z-score is 1.97 (inactive). The z-score is -1.46 in experiment [15] and -0.33 (inactive) in experiment [17].
With `CC(=O)n1cc(C(O)C2C=CC3C(=O)N(c4ccccc4)C(=O)C3N2Nc2ccc(C(C)C)cc2)c2ccccc21` (stereo not given), the composite z-score with Albumin (Bos taurus) worked out at 1.02; in [2], 0.328; in experiment [3] it was 0.08; in experiment [4] it was 0.433; in experiment [5] it was 2.87; in experiment [6], 0.503. Further, the composite z-score in the experiment on Sam68 (KHDRBS1) stood at 1.29; in experiment [7] it was 0.0259; in [8], 0.764; in experiment [9], 0.701; in experiment [10], 1.2; in [11], 1.03. Further, the composite z-score came out at 1.02 in [12]; 1 in experiment [13]; 0.672 in experiment [14]; 0.304 in the experiment on Lefty1; 0.743 in [16]. Besides, the composite Z-score in [1] is 1.19 (inactive). For the same molecule, the z-score in experiment [15] is 0.662; in [17], 0.22 (inactive).
Turning to `CC(C)C(=C=CC[C@H](O)c1cccc(OCCO)c1)CCO`, the composite z-score in the experiment with Albumin (Bos taurus) was 0.361; in experiment [2], -0.173; in experiment [3], -0.14; in experiment [4], 0.512; in [5], 0.397; in [6], -0.207. The composite z-score was -0.126 with Sam68 (KHDRBS1); -0.298 in experiment [7]; -0.0543 in experiment [8]; -0.0157 in experiment [9]; -0.374 in experiment [10]; 0.107 in [11]. For the same molecule, the composite z-score in experiment [12] was -1; in experiment [13] it was 0.277; in [14], 0.138; in the experiment on Lefty1, 0.67; in [16] it was 0.108. Besides, the composite Z-score in experiment [1] is 0.372 (inactive). Further, the z-score in experiment [15] is 0.346; in [17], 0.371 (inactive).
In the case of `COCCCNC(=O)[C@@]1(c2ccc([N+](=O)[O-])cc2)CC(=O)N(CC23CC4CC(CC(C4)C2)C3)[C@@H]1c1ccc(CO)cc1I`, the composite z-score in the experiment with Albumin (Bos taurus) was 0.0824; in [2] it was -0.0751; in experiment [3], -0.0561; in experiment [4] it was 0.126; in experiment [5], 1.61; in experiment [6] it was 0.159. Also, the composite z-score with Sam68 (KHDRBS1) was 0.745; in [7], -0.348; in experiment [8], 0.905; in experiment [9], 1.77; in experiment [10] it was 0.892; in [11], 0.0865. The composite z-score is 0.705 in experiment [12]; 1.16 in experiment [13]; 0.614 in experiment [14]; -0.122 with Lefty1; 0.47 in experiment [16]. Moreover, the composite Z-score in experiment [1] is 0.197 (inactive). For the same molecule, the results for the z-score in experiment [15] and in [17] were -0.189 and 0.482 (inactive), respectively.
